This is a sample that favours compounds with a hit; in the whole collection about 1.2% have one here.
Six1-Eya2 inh: Six1/Eya2 interaction inhibition; AlphaScreen GST-Six1/His-Eya2 binding, biochemical; hits give low values; activity change, % (test concentration not listed); 360,000 tested, 0.56% active; AID 651725; in the data active means activity change below about -65%; inconclusive means mostly about -30% to -63%
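Compounds are tested against tagged Six1 and Eya2 proteins bridged by glutathione donor and nickel acceptor beads; after a one-hour incubation at 37 °C without light, AlphaScreen emission is recorded.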
CtBP-E1A inh: inhibitors of CtBP/E1A interaction; AlphaScreen GST-E1A/His-CtBP binding, 1536-well; hits give low values; activity change, % (concentration not given with the values); 340,000 tested, 0.49% active; in the data active means activity change below about -65%; inconclusive means mostly about -30% to -63%
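Homogeneous bead-based format: GST-tagged E1A captured on glutathione donor beads, His-tagged CtBP on nickel acceptor beads; compounds precede bead addition by 2 h at 37 °C.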
uPA surface inh: inhibitors of cell surface uPA generation. cell surface uPA generation assay, qHTS. Potency, µM (highest dose often 38.3 µM), hits mostly inhibitors. 330,000 tested, 0.31% active. AID 540303; active means well fitted inhibition curve with a large enough effect; inconclusive means small, poorly fitted or top-dose-only effect; inactive means no such curve, though single readings can be large or run the other way; tested in mouse RAW 264.7 cells; further: nearly all actives have a fitted effect of over 55% in size
Eya2 phos inh: inhibitors of human Eya2 phosphatase activity; recombinant Eya2, OMFP fluorescence dephosphorylation (OMFP is methylfluorescein phosphate); O00167; Potency, µM (top dose mostly 76.9 µM), usual class: inhibitors; 330,000 tested, 0.006% active
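Eya2 (0.2 uM) preincubated 10 min at ambient with compound, then OMFP substrate added at 50 uM; 10 min reaction in 50 mM HEPES pH 7.5, 50 mM NaCl, 5 uM MgCl2, 0.05% BSA, 1 mM DTT. Fluorescence read at Ex 485/Em 525 nm.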
L3MBTL1 inh: blocks human L3MBTL1. Q9Y468. 230,000 tested, 0.66% active. AlphaScreen L3MBTL1–H3K9me1 peptide binding. Potency, µM (titrated, usually from 57.1 µM), usual class: inhibitors; further: nearly all actives have a fitted effect of over 60% in size
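L3MBTL1 (50 nM) pre-complexed 30 min with biotinylated H3(1-15)K9me1 peptide (75 nM), then compounds added for 30 min at room temperature; AlphaScreen streptavidin donor/nickel chelate acceptor beads (10 ug/mL final) read after 30 min dark incubation.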
USP2a block: inhibitors of human ubiquitin-specific protease USP2a; AID 463254; USP2 core, Ub-CHOP2 coupled fluorogenic reporter, 485/531; O75604; 330,000 tested, 0.01% active; Potency, µM (highest dose often 38.3 µM), most hits filed as inhibitors
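USP2 core (10nM final) preincubated 30min RT with compound in 20mM Tris-HCl pH 8.0, 2mM CaCl2, 2mM beta-mercaptoethanol, 0.05% CHAPS; 25nM Ub-CHOP2 plus 25nM reporter substrate added, fluorescence (Ex485/Em531) read after 60min.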
Numbers stand for hits; – = inactive; ? = inconclusive; · = no result shown; ! = not confirmed by another sample; [ ] = another dose, or the depositor's remark. Unless noted, the call rests on the fitted dose curve; in most records, active means well fitted curve in the direction sought with a large enough effect; inconclusive means small, poorly fitted or top-dose-only effect, or another doubt; inactive means no such curve, though single readings can be large; an effect the other way counts as inactive or inconclusive.

SMILES	Six1-Eya2 inh	CtBP-E1A inh	uPA surface inh	Eya2 phos inh	L3MBTL1 inh	USP2a block
C=CCn1cc(/C=C/c2cc[n+](C)cc2)c2ccccc21	–	·	10µM	–	–	?
CC(=O)c1ccc(OCCCC(=O)NNC(=O)c2ccccn2)cc1	?	-70	?	–	–	–
Cc1ccc(C2/C(=C(/O)c3ccccc3)C(=O)C(=O)N2CCN2CCOCC2)o1 (centres undefined)	–	–	–	–	–	–
CC(C(=O)NC1CCCc2ccccc21)N1C(=O)C2CCCCC2C1=O (centres undefined)	–	–	–	–	–	–
O=C(N/N=C/c1cc([N+](=O)[O-])ccc1O)c1cccc(N2CCCC2=O)c1	-91	-93	–	–	·	–
COC(=O)[C@@]12C[C@@H](CC(=O)NCCCCc3ccccc3)C(=O)N(Cc3ccc4c(c3)OCO4)C1=CCC(C)(C)C2	–	–	·	·	·	·
C=CCCC(=O)Nc1nc(C)c(-c2csc(Nc3ccccc3OC)n2)s1	–	·	3.5µM	–	–	–
CCN(C(=O)Cn1nc(C)n2c(cc3cc(C)ccc32)c1=O)c1ccccc1	–	–	–	–	·	–
COc1ccc(N2CCC(CNC(=S)Nc3cc(C)ccc3C)C2)cc1 (centres undefined)	-69	·	–	–	·	–
Cc1cccc(NC(=O)CNC(=O)CSc2ncccn2)c1C	–	–	–	–	–	–
c1ccc(-c2cnc(-c3ccccn3)nn2)cc1	-91	-86	6.3µM	·	·	·
Cc1nnc(NC(=O)c2ccc(S(=O)(=O)N(C)Cc3ccccc3)cc2)o1	–	–	–	–	–	–
CC1CCc2nc3ccc(S(=O)(=O)N4CCC(C(=O)NCc5ccccc5Cl)CC4)cc3c(C(=O)O)c2C1 (centres undefined)	-73	-66	–	–	·	–
COc1cc(/C=N/Nc2nncn2N)ccc1OCc1c(C)no[n+]1[O-]	–	–	11.2µM	–	–	–
COCCCNC(=S)N/N=C/c1ccc(O)cc1	–	·	–	–	–	–
COc1ccc(-c2nc(CN3CCN(C(=O)c4ccco4)CC3)c(C)o2)c(F)c1	–	–	–	–	·	–
CSC1=N/C(=C\c2ccc(C)s2)C(=O)S1	–	–	–	–	–	–
Cc1ccccc1NC(=S)N(CCN(C)C)C(C)c1ccccn1 (centres undefined)	-65.1	-71.9	–	–	·	–
COC/C=C/C1=CC2=CC(=O)C(C)(OC(=O)c3cnc4ccccc4n3)C(=O)C2=CN1c1ccc(CO)cc1 (centres undefined)	·	·	·	–	3.16µM	?
NC(=S)NCCC[C@H](N)C(=O)O	·	·	·	–	·	·
CN1/C(=C\C(=S)NC(=O)c2ccccc2Cl)C(C)(C)c2ccccc21	?	–	–	–	?	–
O=C(CSC1=NNC(c2ccccn2)S1)Nc1ccc(C(F)(F)F)cc1 (centres undefined)	-91	-95	–	–	·	–
O=C1ON=C(c2ccccc2)/C1=C/c1ccco1	–	–	–	–	28µM	–
COc1ccc(-n2cc([N+](=O)[O-])c(=O)c3ccc(Cl)cc32)cc1	–	–	–	·	·	·
CCOc1ccccc1N1CCN(C(=O)c2ccc3nc(N)sc3c2)CC1	–	–	–	–	–	–
SMILES	Six1-Eya2 inh	CtBP-E1A inh	uPA surface inh	Eya2 phos inh	L3MBTL1 inh	USP2a block
CCOc1ccc(C(=O)CCNC(Cc2cnc[nH]2)C(=O)O)cc1 (centres undefined)	?	-65.6	–	–	–	–
Cc1c(Cl)cccc1N(CC(=O)NC(C)c1ccccc1)S(C)(=O)=O (centres undefined)	–	–	–	–	–	–
Oc1ccc(NC(=S)N=Nc2c(O)[nH]c3ccccc23)cc1	-71.4	-72.3	–	–	?	–
C=CCc1c(C)nc2cc(-c3ccc(C)cc3)[nH]n2c1=O	–	·	11µM	–	–	–
COCCCNC(=O)CCC(=O)NNc1nc2ccccc2c2nc(-c3ccccc3)nn12	–	–	–	–	–	–
Cc1nonc1CC(=O)NC1CCCc2c1cnn2-c1ccc(F)cc1F (centres undefined)	–	–	–	–	·	–
O=C1CCN(S(=O)(=O)c2cc(C(F)(F)F)ccc2Cl)CC1	–	–	–	–	–	–
COc1ccc(/C=N/NC(=O)CN(Cc2ccccc2)S(=O)(=O)c2ccc3c(c2)OCCO3)cc1	-65	–	–	–	–	–
CN1CCN(CCC(=O)N/N=C/c2cc([N+](=O)[O-])ccc2O)CC1	-87	-77	–	–	–	?
COc1ccc(CNC(=O)CCS(=O)(=O)c2ccc3c(c2)CCN3C(C)=O)cc1	-92	–	–	–	·	–
COc1cc(/C=C(\C#N)C(=O)Nc2cccc(C(=O)O)c2)ccc1OCc1ccc(F)cc1	–	-70	–	–	·	–
COc1cc(OC)cc(C(=O)NNC(=O)c2ccccn2)c1	-92	-90	–	–	–	–
COc1ccc(C(O)c2nc(-c3ccc(OC)c(OC)c3)cs2)cc1 (centres undefined)	–	–	·	·	·	·
O=[N+]([O-])c1cnccc1Nc1ccc(F)cc1	–	–	–	–	–	–
O=C(O)c1ccc2c(c1)[C@@H]1C=CC[C@@H]1[C@H](c1ccccn1)N2	-77	–	–	·	·	·
O=C(Nc1cccc(S(=O)(=O)N2CCOCC2)c1)c1cc(S(=O)(=O)N2CCOCC2)c(Cl)cc1Cl	–	?	–	·	·	·
CCCn1nc(C(=O)Nc2nc(-c3ccccn3)cs2)c2ccccc2c1=O	-77	-86	?	–	?	–
O=Cc1ccccc1-c1cn(CN2C(=O)c3ccccc3C2=O)nn1	–	·	–	–	–	–
COc1ccc2[nH]c(-c3cccc(F)c3)cc(=O)c2c1	–	–	0.35µM	–	–	–
O=c1/c(=C\c2cc([N+](=O)[O-])cc([N+](=O)[O-])c2O)sc2nc3ccccc3n12	–	–	–	–	·	–
Cc1cc(=O)[nH]c(N/N=C/c2c(O)n(-c3ccccc3)c(=O)c3ccccc23)n1	-87	?	–	–	–	–
C[C@H](CO)N1C[C@H](C)[C@@H](CN(C)S(=O)(=O)c2cn(C)cn2)Oc2c(NS(=O)(=O)c3ccccc3)cccc2C1=O	–	–	–	–	–	–
O=C1NC(N2CCOCC2)=N/C1=C/c1ccc2c(c1)OCO2	–	–	–	–	–	–
O=[N+]([O-])c1ccc(Cl)c2cccnc12	–	–	–	–	–	–
Cc1ncc(CO)c(/C=N/Nc2ccc(C(F)(F)F)cn2)c1O	-75	-96	–	–	·	–
CCOc1ccc2noc3c2c1C(=O)c1ccccc1-3	–	–	–	?	–	?
COc1ccccc1-n1c(-c2ccccc2)c[n+]2c1CCc1ccccc1-2	–	–	11.2µM!	–	–	–
O=C(N/N=C/c1cc([N+](=O)[O-])ccc1O)c1ccc2c(c1)OCCO2	-81	–	–	–	–	–
O=C(O)CC1(CC(=O)Nc2ccc3sccc3c2)CCCCC1	–	–	–	–	–	–
CCCNC(=O)c1onc(CS(=O)(=O)c2cccc(OC)c2)c1C(=O)NCCC	–	·	–	–	–	–

Source: PubChem
